How the values were obtained:
Assay type in all cases: functional
[1] = target: Solute carrier family 2, facilitated glucose transporter member 1 (Homo sapiens) (UniProt P11166); assay: ST_JUDE_LEISH: Cytotoxicity at 2uM final concentration against transgenic Leishmania Mexicana promastigotes LmGLUT1 that are glucose transport deficient and complemented with the human glucose transporter GLUT1. Activity is measured by DNA content using SYBR green in vitro
[2] = target: Hexose transporter 1 (Plasmodium falciparum) (UniProt O97467); assay: ST_JUDE_LEISH: Cytotoxicity at 2uM final concentration against transgenic Leishmania Mexicana promastigotes LmPfHT that are glucose transport deficient and complemented with the Plasmodium falciparum hexose transporter. Activity is measured by DNA content using SYBR green in vitro
[3] = target: Glucose transporter (Leishmania mexicana) (UniProt O61059); assay: ST_JUDE_LEISH: Cytotoxicity at 2uM final concentration against transgenic Leishmania Mexicana promastigotes LmGT2 that are glucose transport deficient and complemented with the L. Mexicana glucose transporter 2. Activity is measured by DNA content using SYBR green in vitro

Solute carrier family 2, facilitated glucose transporter member 1 (Homo sapiens), sequence (P11166 whole entry): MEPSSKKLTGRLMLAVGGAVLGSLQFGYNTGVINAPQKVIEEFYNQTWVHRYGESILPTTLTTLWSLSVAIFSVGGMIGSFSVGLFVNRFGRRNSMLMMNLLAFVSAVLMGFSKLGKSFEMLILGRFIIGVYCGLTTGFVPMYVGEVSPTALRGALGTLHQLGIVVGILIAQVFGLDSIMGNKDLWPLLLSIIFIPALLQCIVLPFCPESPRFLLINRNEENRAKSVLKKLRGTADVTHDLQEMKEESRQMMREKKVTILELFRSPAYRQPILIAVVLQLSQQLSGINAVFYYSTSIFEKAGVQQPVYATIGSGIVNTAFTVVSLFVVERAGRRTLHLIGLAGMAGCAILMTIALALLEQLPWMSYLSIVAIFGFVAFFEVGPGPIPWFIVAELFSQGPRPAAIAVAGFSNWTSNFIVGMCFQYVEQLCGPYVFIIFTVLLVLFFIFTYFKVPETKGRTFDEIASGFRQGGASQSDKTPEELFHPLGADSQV

| Structure (SMILES) | inhibition [1] | inhibition [2] | inhibition [3] |
| --- | --- | --- | --- |
| COc1ccc(CNc2nccc3ccc(-c4ccc(N)nc4)cc23)cc1 | -2.02% | -0.06% | -0.73% |
| COc1nc(NCC(C)C)nc(Oc2ccc(=O)n(Cc3ccccc3)n2)n1 | 1.73% | 1.88% | 3.48% |
| COc1ccc(CNC2CCN(C)CC2)cc1-c1ccc(S(=O)(=O)NCCc2ccccn2)c(C)c1 | 4.11% | 1.98% | 1.53% |
| COc1ccc2nccc(N3CCC(O)(CCNCc4ccc5c(n4)NC(=O)CS5)CC3)c2n1 | 7.13% | 8.14% | 7.92% |
| O=C(/C=C/c1ccc(Cl)c(Cl)c1)NCCCCCN1CCC(NC(=S)Nc2ccc(F)cc2F)CC1 | 16.5% | 14.9% | 14.5% |
| O=C(Nc1ccccc1)N(Cc1cccc(-c2ccc(CNCCc3ccccc3)cc2)c1)C1CCN(Cc2ccccc2)CC1 | 0.46% | -0.56% | 0.13% |
| CCN(Cc1ccccc1)C1CCN(Cc2cc(Br)ccc2O)CC1 | 2.39% | 2.05% | 2.71% |
| COc1ccc(C=CC(=O)NC(=O)c2ccccc2OC(=O)c2ccccc2)cc1OC | 2.48% | 2.16% | 1.89% |
| CCc1c(CCNCCCCCCNC(C)(C)Cc2ccc3c(c2CC)OCO3)ccc(OC)c1OC | 10% | 10.7% | 6.49% |
| COc1c(C=NNc2nc(=Nc3ccccc3)[nH]c(=Nc3ccccc3)[nH]2)ccc(Br)c1O | 11.3% | 11.7% | 9.27% |
| CCN(CC)CCOc1ccc(C(O)(C#CC(O)(c2ccc(Br)cc2)c2ccc(OCCN(CC)CC)cc2)c2ccc(Br)cc2)cc1 (stereo unspecified) | 4.97% | 5% | 3.37% |
| CCOc1cc(C(=O)NC2CC(C)(C)NC(C)(C)C2)ccc1-c1cc2cc(Cl)c(Cl)cc2[nH]1 | -1.95% | -1.26% | -0.02% |

Source: ChEMBL document CHEMBL3433997, “St. Jude Leishmania screening dataset” (2016)
